The structures appear in SMILES notation. A number with no mark means an inactive call. Results filed as inconclusive are left out. Active and inactive are the calls of the source. Unless noted, calls come from the whole dose curve; as a rule, active = well fitted curve in either direction with a large enough effect (not every such curve was filed as active); inconclusive = small, poorly fitted or top-dose-only effect, or another doubt; inactive = flat fitted curve, though single readings scatter.

The target of test [1] is Lysosomal acid glucosylceramidase (Homo sapiens) (UniProt P04062). Kind of test: Glucocerebrosidase-p2 (AID 348; in the data active = potency below about 10 µM; note: potency is the fitted concentration of half-maximal effect). The following applies: purified GBA, blue fluorogenic substrate, 40 min. The method in brief: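 Normal human glucocerebrosidase (0.2 nM) with blue fluorogenic substrate (80 uM final) in citrate/phosphate pH 5.9 with 10mM sodium taurocholate, 0.01% tween-20; 40 min RT, NaOH/glycine stop; fluorescence Ex 365/Em 440; AC50 from a titration from 0.6 nM upwards.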
Sequence of Lysosomal acid glucosylceramidase (Homo sapiens) (P04062 whole entry, looked up): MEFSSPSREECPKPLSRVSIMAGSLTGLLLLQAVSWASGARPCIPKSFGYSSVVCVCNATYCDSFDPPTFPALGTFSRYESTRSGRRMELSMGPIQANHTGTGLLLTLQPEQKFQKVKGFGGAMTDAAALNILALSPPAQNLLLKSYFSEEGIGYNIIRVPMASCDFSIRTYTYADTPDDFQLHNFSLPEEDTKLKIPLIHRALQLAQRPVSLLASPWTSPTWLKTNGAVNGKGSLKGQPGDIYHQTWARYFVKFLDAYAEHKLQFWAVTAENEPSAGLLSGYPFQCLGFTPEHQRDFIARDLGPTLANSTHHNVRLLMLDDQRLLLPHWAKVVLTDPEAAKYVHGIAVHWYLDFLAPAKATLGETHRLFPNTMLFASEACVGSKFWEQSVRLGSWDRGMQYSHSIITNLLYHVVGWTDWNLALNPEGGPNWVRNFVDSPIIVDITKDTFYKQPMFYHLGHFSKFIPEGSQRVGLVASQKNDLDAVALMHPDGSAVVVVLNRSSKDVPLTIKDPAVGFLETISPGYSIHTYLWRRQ

Test [2] is described as follows: AP1 Signaling Pathway (AID 357).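 Note: ME-180 reporter cells stimulated with EGF at its EC50 level; % is set by controls: 0 for no effect and ±100 for the full control effect.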 The following applies: ME-180 AP-1-bla reporter, EGF-induced, beta-lactamase ratio, 5 h; at 7.69 µM (top of the series) unless noted. The method, boiled down:
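Titration-series screen for positive or negative modulators of EC50 EGF-induced signaling in ME-180 cells carrying an AP-1-driven beta-lactamase reporter. After 5 hours at 37 degrees Celsius, CCF4 460nm/530nm emission ratio gave %Activity; AC50 values derived.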

In test [3] the target is Cytochrome P450 1A2 (Homo sapiens) (UniProt P05177). Kind of test: p450-cyp1a2 (AID 410; calls by dose curve; note: potency is the fitted concentration of half-maximal effect;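 for activity change, negative = inhibition: -100% = full effect of reference inhibitor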). The settings on record: recombinant CYP1A2, luciferin-ME demethylation, luminescence; series mostly up to 11.4 µM. The method, boiled down:
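20nM CYP1A2, 100uM Luciferin-ME (=Km), 100mM KPO4; cpd 10 min RT; +NADPH regen, 60 min RT; stop/detect 20 min; luminescence. Normalized to furafylline 57 uM = full inhibition.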

A short description of test [4]: NFAT Signaling Pathway (AID 444).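 Note: carbachol stimulus at about its EC50 of 1 µM final; % is set by controls: 0 for no effect and ±100 for the full control effect.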 The settings on record: Jurkat NFAT-bla M1, carbachol, beta-lactamase ratio, 5 h; at 7.69 µM (top of the series) unless noted. The method in brief: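 Jurkat cells with NFAT-driven β-lactamase reporter and co-expressed M1 receptor, stimulated with carbachol (final 1 uM, ~EC50), compound titration, 5 h at 37 °C. CCF4 loaded 1 h at RT; 460/530 nm ratio gave %activity and AC50.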

The nature of test [5]: Stat Signaling Pathway (AID 446).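 Note: ME-180 cervical cancer cells given 40 pM IL-6 alongside compound; SIE-controlled beta-lactamase reporter measured as 460/530 nm FRET emission ratio; % is set by controls: 0 for no effect and ±100 for the full control effect.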 The following applies: ME-180 (cervical carcinoma) SIE beta-lactamase reporter, IL-6 stimulated, 5 h; at 7.69 µM (top of the series) unless noted. The method in brief: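 Compound effects on IL-6-induced STAT reporter activity were measured in ME-180 cells. After overnight culture, cells were co-treated with 40 pM IL-6 for 5 hrs before beta-lactamase substrate loading at room temperature.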

Test [6] deals with Glucocorticoid receptor (Homo sapiens) (UniProt P04150). Kind of test: GR-GFP Redistribution (AID 450;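 active = compounds whose dose series gives a full or clear partial fitted curve of increased nuclear translocation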; note: potency is the fitted concentration of half-maximal effect). The settings on record: U2OS GR-GFP nuclear translocation, laser cytometry, 2 h.
Sequence of Glucocorticoid receptor (Homo sapiens) (P04150 whole entry, looked up): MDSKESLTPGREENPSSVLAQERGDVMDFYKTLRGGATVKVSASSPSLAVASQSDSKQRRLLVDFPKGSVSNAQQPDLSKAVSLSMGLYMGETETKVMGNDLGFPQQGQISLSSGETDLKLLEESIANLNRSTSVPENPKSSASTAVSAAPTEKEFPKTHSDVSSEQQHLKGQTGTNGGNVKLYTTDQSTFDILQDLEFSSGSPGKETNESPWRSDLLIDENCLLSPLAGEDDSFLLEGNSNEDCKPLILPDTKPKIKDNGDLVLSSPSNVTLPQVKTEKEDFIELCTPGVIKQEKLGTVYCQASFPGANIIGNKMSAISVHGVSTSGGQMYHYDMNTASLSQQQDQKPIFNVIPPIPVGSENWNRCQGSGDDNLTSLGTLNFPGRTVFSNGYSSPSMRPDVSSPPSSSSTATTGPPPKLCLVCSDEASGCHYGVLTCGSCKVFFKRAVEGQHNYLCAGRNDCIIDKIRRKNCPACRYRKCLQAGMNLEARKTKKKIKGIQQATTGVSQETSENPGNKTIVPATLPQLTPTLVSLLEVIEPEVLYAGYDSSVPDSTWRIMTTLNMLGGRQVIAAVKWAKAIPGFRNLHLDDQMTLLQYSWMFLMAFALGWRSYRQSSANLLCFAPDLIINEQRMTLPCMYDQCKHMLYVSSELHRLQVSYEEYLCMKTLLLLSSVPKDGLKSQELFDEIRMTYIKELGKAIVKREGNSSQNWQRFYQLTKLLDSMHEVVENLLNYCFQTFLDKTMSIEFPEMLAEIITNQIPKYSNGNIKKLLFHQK
For test [7] the target is unchanged. Kind of test: GR-EFC Redistribution (AID 451; calls by dose curve; note: potency is the fitted concentration of half-maximal effect). The following applies: CHO-K1 GR-EFC translocation, beta-gal luminescence, 2 h. The method in brief:
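CHO-K1 cells expressing nuclear EA and GR-ED fragments of b-gal; compounds titrated up to 46 uM final, 2 h at 37 C. GR nuclear translocation read as complemented b-gal luminescence after 1 h RT detection.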

Test [8] concerns the target Mitogen-activated protein kinase 10 (Mus musculus) (UniProt Q61831). Put plainly: JNK3 AlphaScreen Assay (AID 530).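 Note: kinase came from lysate of stimulated human HepG2 cells; signal reports phosphorylation of biotinylated GST-cJun 1-79 at Ser73 with 10 µM ATP; % is set by controls: 0 for no effect and ±100 for the full control effect.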 The following applies: JNK3 lysate, c-Jun phosphorylation; series mostly up to 11.4 µM. The method, boiled down:
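HepG2 lysate (IL-1b/TNFa pre-activated) + biotin-GST-cJun 1-79 + anti-pSer73 cJun; cpd titration, 15 min RT; ATP 10 uM start; Tris pH 7.6, MgCl2, DTT, vanadate; beads in EDTA buffer; AlphaScreen.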

The target of test [9] is 3',5'-cyclic-AMP phosphodiesterase 4B (Homo sapiens) (UniProt Q07343). Put plainly: qHTS Assay for Inhibitors of PDE-IV (AID 607; active = well fitted activation curve with a large enough effect in the main read-out, with a control signal flat, not every such curve was filed as active; note: % of control where 0% means no effect). The following applies: HEK293 ACTOne CNG channel cells, membrane potential fluorescence; series mostly up to 22.9 µM. The method, boiled down:
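ACTOne HEK293 cells carry a modified cAMP-gated CNG channel and express endogenous PDE4; plated 1000 cells/well, compounds up to 22.9 uM final. Membrane-potential dye fluorescence (ex 535/em 590) was read; parental cells received 10 uM forskolin + 100 uM RO 20-1724.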

Sequence of Cytochrome P450 1A2 (Homo sapiens) (P05177 whole entry, looked up): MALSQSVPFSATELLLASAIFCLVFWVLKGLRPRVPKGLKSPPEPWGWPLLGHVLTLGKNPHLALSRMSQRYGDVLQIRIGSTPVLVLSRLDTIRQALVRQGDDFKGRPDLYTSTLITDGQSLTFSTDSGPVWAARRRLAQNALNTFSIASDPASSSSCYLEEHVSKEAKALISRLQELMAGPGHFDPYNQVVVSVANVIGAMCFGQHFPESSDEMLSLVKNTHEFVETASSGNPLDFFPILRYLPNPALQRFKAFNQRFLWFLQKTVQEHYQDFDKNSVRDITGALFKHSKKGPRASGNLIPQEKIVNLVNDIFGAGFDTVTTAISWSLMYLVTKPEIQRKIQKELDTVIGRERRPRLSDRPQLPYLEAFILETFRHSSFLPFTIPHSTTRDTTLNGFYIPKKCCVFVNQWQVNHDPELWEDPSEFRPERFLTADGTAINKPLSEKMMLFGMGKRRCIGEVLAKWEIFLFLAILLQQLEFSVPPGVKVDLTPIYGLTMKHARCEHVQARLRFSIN
Sequence of 3',5'-cyclic-AMP phosphodiesterase 4B (Homo sapiens) (Q07343 whole entry, looked up): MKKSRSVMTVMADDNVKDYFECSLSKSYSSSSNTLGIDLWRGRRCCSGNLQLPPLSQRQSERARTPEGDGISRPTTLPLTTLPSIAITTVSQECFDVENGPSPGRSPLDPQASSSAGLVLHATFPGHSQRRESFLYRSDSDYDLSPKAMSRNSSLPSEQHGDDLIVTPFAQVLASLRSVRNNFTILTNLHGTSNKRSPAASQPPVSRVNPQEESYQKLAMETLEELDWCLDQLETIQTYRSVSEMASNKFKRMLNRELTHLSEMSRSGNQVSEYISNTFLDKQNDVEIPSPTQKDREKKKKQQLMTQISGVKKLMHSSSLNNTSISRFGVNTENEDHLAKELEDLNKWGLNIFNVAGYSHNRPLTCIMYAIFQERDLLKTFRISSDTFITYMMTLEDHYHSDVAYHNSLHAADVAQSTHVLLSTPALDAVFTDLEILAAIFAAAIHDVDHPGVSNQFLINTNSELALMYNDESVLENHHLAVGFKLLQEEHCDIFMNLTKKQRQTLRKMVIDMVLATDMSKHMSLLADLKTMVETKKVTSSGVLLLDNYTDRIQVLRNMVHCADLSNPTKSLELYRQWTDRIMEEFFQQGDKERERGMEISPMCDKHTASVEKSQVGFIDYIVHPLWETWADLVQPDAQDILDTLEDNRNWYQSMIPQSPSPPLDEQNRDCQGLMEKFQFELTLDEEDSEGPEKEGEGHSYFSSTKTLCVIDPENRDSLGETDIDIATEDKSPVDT

In the case of `NS(=O)(=O)c1ccc(NCc2nc3ccccc3[nH]2)cc1`, the figures for the Potency in test [1], in test [6] and in test [7] were greater than 11.4 µM, greater than 46 µM and greater than 9.22 µM, respectively. Moreover, the activity change, negative = inhibition was 2.25% in test [2], -18.8% [at 2.29 µM] in test [3] and 8.2% in test [4]. In addition, the activity, negative = inhibition in test [5] was 9.55%. In addition, the Potency result in test [8] and in test [9] was “inactive” each time.

As for `CN(C)CCNS(=O)(=O)N(C)C`, the figures for the Potency in test [1], in test [6] and in test [7] were greater than 11.4 µM, greater than 46 µM and greater than 9.22 µM, respectively. The results for the activity change, negative = inhibition in [2] and in test [4] were -0.375% and 3.58%, respectively. The Potency entry in test [3], in test [8] and in test [9] was “inactive” in each case. Further, the activity, negative = inhibition in test [5] is 4.72%.

On to `COc1ccc2nccc(SCC(=O)O)c2c1`, for which the Potency in test [1] was greater than 11.4 µM; in test [3], 3.98 µM (active); in test [6], greater than 46 µM; in test [7] it was greater than 9.22 µM. For the same molecule, the activity change, negative = inhibition in [2] is 7.58%; in test [4] it was 6.79%. Also, the activity, negative = inhibition in test [5] was -2.7%. The Potency result in [8] and in test [9] was “inactive” throughout.

Take `CC1CCC(C(=O)O)([C@H](Br)C(=O)O)CC1` (stereo not given in full): the values for the Potency in [1], in test [6] and in [7] were greater than 11.4 µM, greater than 46 µM and greater than 9.22 µM, respectively. For the same molecule, the results for the activity change, negative = inhibition in [2] and in [4] were -2.54% and 13.7%, respectively. For the same molecule, the Potency result in test [3], in test [8] and in test [9] was “inactive” throughout. In [5], the activity, negative = inhibition is 8%.

Regarding `c1ccc2c(c1)C(=Nc1ccc(N=C3c4ccccc4-c4ccccc43)cc1)c1ccccc1-2`, the Potency is greater than 11.4 µM in test [1], greater than 46 µM in [6] and greater than 9.22 µM in [7]. The activity change, negative = inhibition is -0.81% in test [2], -19.6% [at 2.29 µM] in test [3] and 10.5% in test [4]. Moreover, in test [5], the activity, negative = inhibition was 4.55%. The Potency entry in [8] and in test [9] was “inactive” in each case.

For `O=[N+]([O-])/C=C\c1cc2ccccc2[nH]1`, the Potency in test [1] was greater than 11.4 µM; in [3], 1.26 µM (active); in test [6], greater than 46 µM; in [7], greater than 9.22 µM. For the same molecule, the activity change, negative = inhibition was -11.8% in test [2] and 12.4% in test [4]. The activity, negative = inhibition in [5] is 23.3%. Also, the Potency entry in [8] and in test [9] was “inactive” each time.

Turning to `COc1cccc2c1C(=O)c1c(O)c3c(c(O)c1C2=O)C[C@@](O)(C(=O)CO)C[C@H]3O[C@H]1C[C@@H](N)[C@H](O)[C@@H](C)O1.[W]`, the Potency in test [1] was greater than 11.4 µM; in [6], greater than 46 µM; in test [7] it was greater than 9.22 µM. For the same molecule, the figures for the activity change, negative = inhibition in test [2] and in test [4] were 0.391% and -27.2%, respectively. Further, the Potency entry in test [3], in test [8] and in test [9] was “inactive” in each case. In addition, the activity, negative = inhibition in [5] is 14.9%.

In the case of `O=[N+]([O-])c1nccn1C[C@H](O)CN1CCCCC1`, the Potency in [1] was greater than 11.4 µM; in test [6], greater than 46 µM; in [7], greater than 9.22 µM. Moreover, the activity change, negative = inhibition in [2] was 21.1%; in test [4], 0.912%. Further, the Potency result in test [3], in test [8] and in test [9] was “inactive” in each case. Also, in test [5], the activity, negative = inhibition was 6.06%.

With `Nc1ncnc2c1ncn2[C@H]1O[C@@H](CO)[C@@H](O)[C@H]1N`, the Potency in [1] was greater than 11.4 µM; in [6] it was greater than 46 µM; in test [7], greater than 9.22 µM. Further, the activity change, negative = inhibition in test [2] was -9.35%; in test [4], -3.9%. The Potency result in [3], in test [8] and in [9] was “inactive” in each case. Besides, the activity, negative = inhibition in [5] is 5.68%.

`CN(C)CN1C(=O)S/C(=C2/C(=O)N(CN(C)C)c3ccccc32)C1=O`: the Potency in test [1] was greater than 11.4 µM; in test [3], 0.794 µM (active); in test [6], greater than 46 µM; in test [7], greater than 9.22 µM. The activity change, negative = inhibition was -4.12% in test [2] and 9.46% in test [4]. In addition, the activity, negative = inhibition in test [5] is -0.139%. Also, the Potency entry in [8] and in [9] was “inactive” throughout.

As to `Cc1ccc(S(=O)(=O)Nc2ccccc2C(=O)c2ccc(C)c(C)c2)cc1`, the Potency was greater than 11.4 µM in [1], 0.631 µM (active) in test [3], greater than 46 µM in [6] and greater than 9.22 µM in [7]. In addition, the activity change, negative = inhibition is 5.46% in test [2] and 2.8% in [4]. Also, in [5], the activity, negative = inhibition was -2.64%. Besides, the Potency result in [8] and in [9] was “inactive” throughout.

In the case of `O=C(O)c1c2c(c(O)c3c1CN(C1CCCCC1)CO3)OCN(C1CCCCC1)C2`, the figures for the Potency in [1], in test [6] and in test [7] were greater than 11.4 µM, greater than 46 µM and greater than 9.22 µM, respectively. For the same molecule, the activity change, negative = inhibition in [2] is 4.96%; in [4] it was 29.1%. Moreover, the Potency entry in test [3], in test [8] and in test [9] was “inactive” throughout. Besides, the activity, negative = inhibition in test [5] was 0.651%.

With `c1ccc2cc(-c3cc(-c4cc(-c5ccc6ccccc6c5)on4)no3)ccc2c1`, the Potency was greater than 11.4 µM in test [1], 1.58 µM (active) in test [3], greater than 46 µM in [6] and greater than 9.22 µM in [7]. The activity change, negative = inhibition in test [2] is 2.52%; in test [4], 1.2%. Further, in test [5], the activity, negative = inhibition is 1.33%. Further, the Potency entry in [8] and in [9] was “inactive” each time.

On to `O=CN[C@@H](Cc1cnc[nH]1)C(=O)O`, for which the Potency in [1] is greater than 11.4 µM; in test [6], greater than 46 µM; in test [7] it was greater than 9.22 µM. Moreover, the activity change, negative = inhibition in test [2] is 4.13%; in [4], 2.87%. In addition, the Potency entry in test [3], in [8] and in test [9] was “inactive” in each case. The activity, negative = inhibition in test [5] is 0.427%.

As for `Nc1nc(N)c2[nH]c(CNc3ccc(C(=O)O)cc3)nc2n1`, the results for the Potency in test [1], in test [6] and in [7] were greater than 11.4 µM, greater than 46 µM and greater than 9.22 µM, respectively. Besides, the values for the activity change, negative = inhibition in test [2] and in test [4] were -2.88% and 23.3%, respectively. In addition, the Potency result in test [3], in test [8] and in test [9] was “inactive” each time. For the same molecule, the activity, negative = inhibition in [5] is -0.181%.

The values are drawn from PubChem BioAssay (NCATS).
